High-throughput results: PubChem BioAssay, National Center for Advancing Translational Sciences (NCATS)
Shown is part of a subset that was picked to be rich in hits.
KDM5B inhibitor – inhibitors of human KDM5B histone demethylase; KDM5B demethylase, FDH-coupled NADH fluorescence (FDH is formaldehyde dehydrogenase); Potency, µM (doses to about 57.7 µM), usual class: inhibitors; Q9UGL1; actives 2.6% (n = 220,000); active = well fitted inhibition curve with a large enough effect; note: 0% is about no effect; nearly all actives have a fitted effect of over 70% in size
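Compound dilutions met 200 nM (final) KDM5BΔAP for 10 min at room temperature before substrate addition. The substrate mix held 12.5 µM H3K4me3 with cofactors 25 µM α-ketoglutarate and 50 µM Fe²⁺. NADH signal gain over 30 min defined activity.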
Numbers without * were called inactive; i = inactive. Potency is the fitted concentration of half-maximal effect.

SMILES | KDM5B inhibitor
Cc1nn(CC(=O)Nc2ccc3nc(CN4CCCCC4)n(C)c3c2)c(=O)c2ccccc12 | i
COCC1CN(S(=O)(=O)Cc2ccc(F)cc2)CC12CCNCC2 (centres undefined) | i
CCNC(=O)c1ccccc1OCc1ccc(F)cc1 | i
COc1cc(Cl)ccc1C(=O)NCc1nnc2c(-c3nc(C4CC4)no3)cccn12 | i
COc1ccc(C2Cn3nnc(C(=O)N4CCN(C(=O)Cc5ccc(F)cc5)CC4)c3CO2)cc1 (centres undefined) | i
CCN1C(=O)C(Cc2c(OC)cc(OC)cc2OC)c2ccccc21 (centres undefined) | i
O=C(CS(=O)(=O)c1ccc(N2CCCC2=O)cc1)N1CCOCC1 | i
CCOC(=O)c1[nH]c2ccc(OC)cc2c1NC(=S)N1CCN(c2ccccn2)CC1 | i
Cc1ccc(CC(=O)NCc2nnc3cc(-c4nc(C(C)C)no4)ccn23)cc1 | 25.1µM*
C/C=C/Cn1c(SCCC)nc2c1c(=O)[nH]c(=O)n2C | i
CC(C)NC(=O)Cn1ccn2nc(-c3ccc(F)cc3)c(CO)c2c1=O | i
Cc1ccc(S(=O)(=O)N2CCN(C(=O)CCc3ncc(-c4ccccc4F)o3)CC2)c(C)c1 | i
c1cc(-c2ccc3c(c2)OCCCO3)n2nc(C3CCC3)nc2n1 | 15.8µM*
Cc1ccc(CNC(=O)CCc2ncc(-c3c(F)cccc3F)o2)cc1F | i
O=C1CC(c2ccccc2)N(C(=O)CNC(=O)c2c[nH]c3ccccc23)CCCCCN1 (centres undefined) | 28.2µM*
CCc1c(C)sc(NC(=O)/C=C/c2c(Cl)cccc2Cl)c1C#N | i
COc1ccc(-c2nnc3ccc(Nc4cccc(OC)c4)nn23)nc1 | i
COc1cccc(C(=O)NC2CCCCC2)c1 | i
CCOc1ccc(C(C)NC(=O)Cc2ccccc2C)cc1 (centres undefined) | i
O=C(N/N=C/c1ccsc1)c1ccc(Cl)cc1 | i
Cc1cc2nc(COC(=O)c3cccc(NC(=O)c4cccc(Cl)c4)c3C)cc(=O)n2o1 | i
Cc1nn(-c2ccc(F)cc2)c(Oc2cccc(F)c2)c1CCC(=O)NC(C)C | i
CCOc1ccc(-c2cc3c(=O)n(CC(=O)NCc4ccc(F)cc4)ccn3n2)cc1 | i
CCN(CC(=O)Nc1ccc(NC(C)=O)cc1)C(=O)c1nn(C)c(=O)c2ccccc12 | i
CCC(C(=O)NC1CCCCC1)n1c(SCc2ccc(F)cc2)nc2ccncc21 (centres undefined) | i
SMILES | KDM5B inhibitor
Cc1ccc(NC(=O)c2cc(=O)c3ccc(C)c(C)c3o2)cc1C | i
Cc1cc(C)c(CNC(=O)c2nc(-c3cccc(O)c3)cc3c2ccn3C)c(=O)[nH]1 | 35.5µM*
CN1[C@@H](CCC(=O)N2CCN(c3ccccn3)CC2)CNC(=O)[C@@H]2[C@H]1CCN2Cc1ncc[nH]1 | 22.4µM*
CN1CC(=O)N(c2ccccc2)Cc2c1ncnc2N1CCC(O)CC1 | i
Cc1nc(NC(=O)c2ccc3c(c2)OCCO3)ccc1Cl | i
Cc1ccc(F)cc1Nc1ncnc(N)c1[N+](=O)[O-] | i
CCC(C)C(NC(=O)c1ccc(C(C)C)cc1)C(=O)O (centres undefined) | i
O=C(NCCc1ccc(Cl)cc1)c1nc2sccn2c1Br | i
COCc1cn(C[C@H]2C[C@@H](NCc3cccc4c3OCO4)[C@H](O)[C@@H]2O)nn1 | i
COc1ccc(-c2nc3c(c(=O)[nH]2)CCN(C(=O)Nc2ccccc2Cl)C3)cc1 | i
COc1ccc(-c2ccc3ncc(Nc4cccnc4OC)n3n2)cc1OC | 22.4µM*
CCNC(=O)NCC1CCN(Cc2cc(Cl)cc(Cl)c2)C1 (centres undefined) | i
O=C(c1cc(CN2CCOCC2)on1)N1CCC2(CC1)NCCc1c2[nH]c2ccccc12 | i
Cc1ccc(NC(=O)Nc2cccc(-c3ccc(N4CCOCC4)nn3)c2)cc1F | i
Cc1ccc(-c2ocnc2C(=O)NCCc2cccc(C)c2)cc1 | i
CCc1ccc(NC(=S)NCCCO)cc1 | i
CC(C)COc1cccc(N)c1 | i
O=C(NCC1CCN(c2cc(-c3ccccc3)[nH]n2)CC1)c1ccc(=O)[nH]c1 | i
COc1cccc(-c2nc(N3CCOCC3)cc3c2CN(C)C3=O)c1 | 35.5µM*
CNC(=O)c1cnn2c1CN(C(=O)c1ccccc1F)CC2 | i
Cc1noc(C)c1-c1cc2c(cc(C)n2C)c(-c2cnn(C)c2)n1 | i
COc1ccccc1CCC(=O)N[C@@H]1CN(c2ncccn2)C[C@H]1CO | 17.8µM*
Cn1cc(C(=O)O)c(-c2ccc3c(c2)OCCCO3)n1 | i
Cc1noc(-c2ccc3c(c2)OCO3)c1C(=O)NCc1cc(F)cc(F)c1 | 28.2µM*
COC(=O)c1ccc(COc2ccccc2C#N)cc1 | i
Cc1cc(N2CCN(CCO)CC2)n2nc(C)c(-c3ccc(F)cc3)c2n1 | i
Cn1cc(CN2Cc3c(cc(N4CCOCC4)nc3-c3cccc(F)c3)C2=O)cn1 | 35.5µM*
Cc1cccc(CN2CC(Oc3cccc(C(=O)NCC4CC4)c3)C2)c1 | i
O=C(C1CCCC1)N1CCN(c2nc3ncccc3o2)CC1 | 31.6µM*
COc1ccc(S(=O)(=O)N2CCN(c3cc(N4CCOCC4)nc(C)n3)CC2)c(C)c1C | i
